Data on 40 sequences can be found in publication PMC12820563, “FoxP3 forms a head-to-head dimer in vivo and stabilizes its multimerization on adjacent microsatellites”.

In all, about 16,000 sequences were measured (“rpm ratio (pull-down/input)”: median about 0.5, highest 2% from about 5.5 on). The entries come from a sample that favours the highest values as a whole.

The target in this assay is T1, MBP-FoxP3dN (Mus musculus, UniProt Q99JB6 188-423).
T1 sequence: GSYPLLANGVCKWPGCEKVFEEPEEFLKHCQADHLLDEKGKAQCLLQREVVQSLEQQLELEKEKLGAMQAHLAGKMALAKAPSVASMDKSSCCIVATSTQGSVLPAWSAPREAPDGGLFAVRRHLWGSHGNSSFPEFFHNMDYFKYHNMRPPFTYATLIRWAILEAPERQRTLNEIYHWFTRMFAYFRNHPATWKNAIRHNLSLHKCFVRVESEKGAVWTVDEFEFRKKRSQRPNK
The assay can be described thus: PD-seq (MBP pull-down with sequencing); 20 mM Tris-HCl pH 7.5, 100 mM NaCl, 1.5 mM MgCl2, 0.4 uM protein, 0.1 uM dsDNA library, 30 min, room temperature, amylose pull-down; high values mean tight binding. The settings on record: protein: recombinant; tags: His6-MBP; chain copies: 2; dsDNA, one strand shown. In short, it runs like this:
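E. coli-expressed mouse FoxP3 or FoxP1 fragment, N-terminus removed and tagged with His6-MBP, was used at 0.4 µM against 0.1 µM of a Klenow-filled degenerate double-stranded DNA library. After 30 min at room temperature in Tris pH 7.5 buffer with NaCl and MgCl2, complexes were pulled down on amylose resin and washed three times. Binding is pull-down over input reads-per-million enrichment from pooled replicates of the proteinase K-released, PCR-barcoded, Illumina-sequenced DNA.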
For “GATGATTGTTCTCCCAGCTGATGAATTTTCGCACTCGAGTAAACAAATTTTCCTAATCTTTCTGTTCAAGCGCCATCTAC”, the binding signal is 0.504 RPM ratio (pull-down/input).
The same measure for “GATGATTGTTCTCCCAGCTGATGAATTCTTGTCATCGAGTAAACAAATTTTCCTAATCTTTCTGTTCAAGCGCCATCTAC”: 0.625 RPM ratio (pull-down/input); for “GATGATTGTTCTCCCAGCTGATGAATTCGTTAGTTCGAGTAAACAAATTTTCCTAATCTTTCTGTTCAAGCGCCATCTAC”: 2.91 RPM ratio (pull-down/input); for “GATGATTGTTCTCCCAGCTGATGAATTGTCCTACTCGAGTAAACAAATTTTCCTAATCTTTCTGTTCAAGCGCCATCTAC”: 0.368 RPM ratio (pull-down/input).
The same measure for “GATGATTGTTCTCCCAGCTGATGAATTGCTTTACTCGAGTAAACAAATTTTCCTAATCTTTCTGTTCAAGCGCCATCTAC”: 1.22 RPM ratio (pull-down/input); for “GATGATTGTTCTCCCAGCTGATGAATTGTCCCTGTCGAGTAAACAAATTTTCCTAATCTTTCTGTTCAAGCGCCATCTAC”: 0.319 RPM ratio (pull-down/input); for “GATGATTGTTCTCCCAGCTGATGAATTCAGTAGATCGAGTAAACAAATTTTCCTAATCTTTCTGTTCAAGCGCCATCTAC”: 0.408 RPM ratio (pull-down/input).
“GATGATTGTTCTCCCAGCTGATGAATTTTGTATATCGAGTAAACAAATTTTCCTAATCTTTCTGTTCAAGCGCCATCTAC”: the binding signal was 7.43 RPM ratio (pull-down/input).
Under “GATGATTGTTCTCCCAGCTGATGAATTACTGGGGTCGAGTAAACAAATTTTCCTAATCTTTCTGTTCAAGCGCCATCTAC” stands 0.231 RPM ratio (pull-down/input); under “GATGATTGTTCTCCCAGCTGATGAATTGTGTTGGTCGAGTAAACAAATTTTCCTAATCTTTCTGTTCAAGCGCCATCTAC”, 6.68 RPM ratio (pull-down/input).
The same measure for “GATGATTGTTCTCCCAGCTGATGAATTCGTGCATTCGAGTAAACAAATTTTCCTAATCTTTCTGTTCAAGCGCCATCTAC”: 6.29 RPM ratio (pull-down/input).
On to “GATGATTGTTCTCCCAGCTGATGAATTTTGCGCCTCGAGTAAACAAATTTTCCTAATCTTTCTGTTCAAGCGCCATCTAC”, for which the binding signal is 2.67 RPM ratio (pull-down/input).
Under “GATGATTGTTCTCCCAGCTGATGAATTGTTAGGCTCGAGTAAACAAATTTTCCTAATCTTTCTGTTCAAGCGCCATCTAC” stands 0.88 RPM ratio (pull-down/input); under “GATGATTGTTCTCCCAGCTGATGAATTCCGGGTGTCGAGTAAACAAATTTTCCTAATCTTTCTGTTCAAGCGCCATCTAC”, 0.669 RPM ratio (pull-down/input); under “GATGATTGTTCTCCCAGCTGATGAATTAAGTCCGTCGAGTAAACAAATTTTCCTAATCTTTCTGTTCAAGCGCCATCTAC”, 0.307 RPM ratio (pull-down/input).
The same measure for “GATGATTGTTCTCCCAGCTGATGAATTGGGTGAGTCGAGTAAACAAATTTTCCTAATCTTTCTGTTCAAGCGCCATCTAC”: 0.443 RPM ratio (pull-down/input); for “GATGATTGTTCTCCCAGCTGATGAATTGCTTGTGTCGAGTAAACAAATTTTCCTAATCTTTCTGTTCAAGCGCCATCTAC”: 2.01 RPM ratio (pull-down/input); for “GATGATTGTTCTCCCAGCTGATGAATTGCCCGAATCGAGTAAACAAATTTTCCTAATCTTTCTGTTCAAGCGCCATCTAC”: 0.311 RPM ratio (pull-down/input).
Under “GATGATTGTTCTCCCAGCTGATGAATTTGTTTTTTCGAGTAAACAAATTTTCCTAATCTTTCTGTTCAAGCGCCATCTAC” stands 6.93 RPM ratio (pull-down/input); under “GATGATTGTTCTCCCAGCTGATGAATTGTGCGTGTCGAGTAAACAAATTTTCCTAATCTTTCTGTTCAAGCGCCATCTAC”, 6.18 RPM ratio (pull-down/input).
On to “GATGATTGTTCTCCCAGCTGATGAATTTATCTGATCGAGTAAACAAATTTTCCTAATCTTTCTGTTCAAGCGCCATCTAC”, for which the binding signal was 0.374 RPM ratio (pull-down/input).
The same measure for “GATGATTGTTCTCCCAGCTGATGAATTCAGCAACTCGAGTAAACAAATTTTCCTAATCTTTCTGTTCAAGCGCCATCTAC”: 4.78 RPM ratio (pull-down/input).
As to “GATGATTGTTCTCCCAGCTGATGAATTATTGTGTTCGAGTAAACAAATTTTCCTAATCTTTCTGTTCAAGCGCCATCTAC”, the binding signal was 2.16 RPM ratio (pull-down/input).
In the case of “GATGATTGTTCTCCCAGCTGATGAATTCAAACATTCGAGTAAACAAATTTTCCTAATCTTTCTGTTCAAGCGCCATCTAC”, the binding signal is 1.12 RPM ratio (pull-down/input).
As for “GATGATTGTTCTCCCAGCTGATGAATTGGCATCTTCGAGTAAACAAATTTTCCTAATCTTTCTGTTCAAGCGCCATCTAC”, the binding signal is 4.07 RPM ratio (pull-down/input).
The same measure for “GATGATTGTTCTCCCAGCTGATGAATTGCCCATGTCGAGTAAACAAATTTTCCTAATCTTTCTGTTCAAGCGCCATCTAC”: 0.577 RPM ratio (pull-down/input).
For the sequence “GATGATTGTTCTCCCAGCTGATGAATTGGAACCGTCGAGTAAACAAATTTTCCTAATCTTTCTGTTCAAGCGCCATCTAC”, the binding signal is 0.224 RPM ratio (pull-down/input).
As for “GATGATTGTTCTCCCAGCTGATGAATTGCGCTCATCGAGTAAACAAATTTTCCTAATCTTTCTGTTCAAGCGCCATCTAC”, the binding signal was 1.24 RPM ratio (pull-down/input).
The same measure for “GATGATTGTTCTCCCAGCTGATGAATTGACTATGTCGAGTAAACAAATTTTCCTAATCTTTCTGTTCAAGCGCCATCTAC”: 0.449 RPM ratio (pull-down/input).
Under “GATGATTGTTCTCCCAGCTGATGAATTTAGTAAATCGAGTAAACAAATTTTCCTAATCTTTCTGTTCAAGCGCCATCTAC” stands 0.439 RPM ratio (pull-down/input); under “GATGATTGTTCTCCCAGCTGATGAATTGATTATGTCGAGTAAACAAATTTTCCTAATCTTTCTGTTCAAGCGCCATCTAC”, 1.86 RPM ratio (pull-down/input).
Under “GATGATTGTTCTCCCAGCTGATGAATTCTAAGTGTCGAGTAAACAAATTTTCCTAATCTTTCTGTTCAAGCGCCATCTAC” stands 0.48 RPM ratio (pull-down/input); under “GATGATTGTTCTCCCAGCTGATGAATTTGCATATTCGAGTAAACAAATTTTCCTAATCTTTCTGTTCAAGCGCCATCTAC”, 2.72 RPM ratio (pull-down/input); under “GATGATTGTTCTCCCAGCTGATGAATTTAGTTGCTCGAGTAAACAAATTTTCCTAATCTTTCTGTTCAAGCGCCATCTAC”, 2.92 RPM ratio (pull-down/input).
For the sequence “GATGATTGTTCTCCCAGCTGATGAATTCGTTGTGTCGAGTAAACAAATTTTCCTAATCTTTCTGTTCAAGCGCCATCTAC”, the binding signal is 5.69 RPM ratio (pull-down/input).
Consider “GATGATTGTTCTCCCAGCTGATGAATTGCATCCTTCGAGTAAACAAATTTTCCTAATCTTTCTGTTCAAGCGCCATCTAC”, for which the binding signal is 5.53 RPM ratio (pull-down/input).
“GATGATTGTTCTCCCAGCTGATGAATTGTGTAAATCGAGTAAACAAATTTTCCTAATCTTTCTGTTCAAGCGCCATCTAC”: the binding signal is 0.96 RPM ratio (pull-down/input).
The same measure for “GATGATTGTTCTCCCAGCTGATGAATTGCTTCCCTCGAGTAAACAAATTTTCCTAATCTTTCTGTTCAAGCGCCATCTAC”: 0.536 RPM ratio (pull-down/input).
Under “GATGATTGTTCTCCCAGCTGATGAATTCCTCCGTTCGAGTAAACAAATTTTCCTAATCTTTCTGTTCAAGCGCCATCTAC” stands 0.255 RPM ratio (pull-down/input).
Under “GATGATTGTTCTCCCAGCTGATGAATTCACTGTATCGAGTAAACAAATTTTCCTAATCTTTCTGTTCAAGCGCCATCTAC” stands 0.627 RPM ratio (pull-down/input).
